The whole screen tested about 38,000 compounds, of which about 1,200 (3.2%) showed an effect of 50% or more. The median lay at about -58%. Only a selection was taken, and strong results are over-represented in it overall.
tested on: Plasmodium falciparum; test: Calibr Malaria Delayed Death Assay SOP; format: functional, organism-based; parameters: scale not given: in the data most compounds retested in dose-response had high values; settings: concentration 4.99e-06 (unit not given; other assays of the set use mol/L)

SMILES	Percent Effect [%]
CC(NCC1CCN(CCO)CC1)c1ccc(F)c(Cl)c1 (centres undefined)	83.31
CCN(CC)Cc1ccc(C(=O)NC2CCc3cc(Br)ccc32)o1 (centres undefined)	46.2
CCC[C@@H]1CN(C(=O)c2cc(-c3cccs3)n(C)n2)C[C@H]1N(C)C	-67.73
Cc1ccc(C(=O)N2CCC3(CCN3Cc3ccc(F)cc3)C2)cn1.O=C(O)C(F)(F)F (centres undefined)	-82.72
COc1ccccc1CCN[C@@H]1c2ccccc2C2(CCNCC2)[C@H]1O	81.73
CCN(C)C(=O)Nc1cc(F)c(OC)cc1F	-13.37
COc1ccc(CNCC(C)Oc2ccccn2)cc1Cl.Cl (centres undefined)	13.86
CCCc1cncnc1N1CCC(NCc2ccncc2)CC1	65.25
NC(=O)C1(c2cnccn2)CCCN1Cc1ccccn1 (centres undefined)	-37.82
O=C(O)C(F)(F)F.O=C(O)C(F)(F)F.c1cnc(N2CCC3(CCN(CC4CCCC4)CC3)C2)nc1	42.2
COCCN1C(=O)[C@H]2CC[C@@H]1CN(S(=O)(=O)c1cccc(Cl)c1)C2	-81.8
CC(C)C(=O)NCCC(=O)N1CCN(c2ccccn2)CC1	-182.3
O=C(C1CC1)N1CCC(c2nc(-c3ccccc3)n[nH]2)CC1	-99.03
CCn1cc(-c2n[nH]c(=O)n2-c2ccc3c(c2)OCO3)c(C)n1	-101.4
CCN1CC2(CC1=O)CN(Cc1ccoc1)CCN(C(=O)C(C)C)C2 (centres undefined)	-77.86
CS(=O)(=O)N1CC[C@H](c2nc3ccc(C(F)(F)F)cc3[nH]2)C1	-89.81
CCc1nc(C)c(C(=O)N[C@@H]2c3ccccc3C[C@@H]2O)o1	-65.76
O=C(NCC1CC1)c1nnc2ccc(Cl)cc2n1	9.063
CN1CCc2nc3c(c(N)c2C1)CCCN3C	-6.547
O=C(O)C(F)(F)F.O=C(O)C(F)(F)F.c1csc(CN2CC3(CCN(Cc4ccsc4)C3)C2)n1	-42.12
Cn1nc(CNC(=O)C2CCN(S(C)(=O)=O)CC2)cc1C1CC1	-29.39
CCNC(=O)NC(=O)CNc1cccc(C(=O)c2ccccc2)c1	-85.13
COc1ccc(Oc2ccc(C(F)(F)F)cn2)cc1CN1CCCC1	49.66
COc1ccc(CNCC2CCN(c3ccccc3OC)C2)cc1O (centres undefined)	21.41
Cc1ccc2cccc(S(=O)(=O)N(C)CC3CCN(C)C3)c2n1 (centres undefined)	35.25
Cc1nccn1-c1cccc(C2CCCN(C3CCCC3)C2)n1 (centres undefined)	-3.48
N#CC1COCCN1C(=O)c1ccc2cc[nH]c2c1 (centres undefined)	-76.07

SMILES	Percent Effect [%]
CNC(=O)CCN1CCCC1c1ccccc1Br (centres undefined)	-26.77
COc1ccccc1N1CCC(CNCc2cccc(OC)c2OC)C1 (centres undefined)	55.95
COC(=O)CC(NC(=O)c1cc(OC)c2c(c1)OCCO2)c1cccs1 (centres undefined)	-83.17
Cc1ccc(-n2ncc3c2CCCC3N)cc1C (centres undefined)	5.746
FC(F)(F)c1ccc2nc([C@H]3CCN(C4CCC4)C3)[nH]c2c1	5.22
C[C@]1(O)CN(Cc2ccc(C(=O)O)cc2)CC[C@@H]1Oc1cccc(F)c1	-93.08
CN(C)CC(=O)N1CCc2ncnc(-c3cncnc3)c2CC1.O=C(O)C(F)(F)F	-41.61
CN(C)c1ccc(C(=O)N2CCCC2c2cnn(C)c2)cn1 (centres undefined)	-130.6
CC(Cn1cccn1)NC(=O)N(C)Cc1ccsc1 (centres undefined)	-57.89
C[C@@H]1CN(C2CCN(Cc3nn(C)c4cccc(Cl)c34)CC2)C[C@H](C)O1	-11.21
O=C(NC1CCS(=O)(=O)C1)c1cc(Sc2ncccn2)ccn1 (centres undefined)	-115.2
CCc1nc2c(c(C)c(C)n2Cc2cccnc2)c(N)c1C	18.39
CC(CNC(=O)c1ccco1)N1CCc2sccc2C1 (centres undefined)	-89.83
O=C(c1cc(Cl)ccc1OC1CCN(C2CCCC2)CC1)N1CCCO1	51.12
CN1CCCC1CCn1ccnc1-c1nc(-c2ccccc2)no1 (centres undefined)	57.38
CN1CC2(CCN(CC3CC3)CC2)COc2ccccc2S1(=O)=O.O=C(O)C(F)(F)F	52.41
CN1CCC2(CC1)C(=O)N(c1cccnc1)c1ccc(F)cc12.Cl	58.26
CS(=O)(=O)c1ccccc1-n1cc(NC(=O)CC2C=CCC2)cn1 (centres undefined)	-87.45
Cc1nccc(NCc2cncc3c2CCN(S(C)(=O)=O)C3)n1.Cl	-112.1
Cc1noc(C)c1CN1CCO[C@H]2CN(C3CCOCC3)C[C@H]21.O=C(O)C(F)(F)F	1.266
COCC(=O)N1CCC2(COCc3cnc(NCc4ccco4)nc32)C1 (centres undefined)	-70.56
Nc1cc(N2CCCC(COc3ccc(F)cc3)C2)ncn1 (centres undefined)	-4.598
CCOc1ccc(CNCCCn2ccnc2)cc1Br	79.67
Cc1nc(CNC(=O)NC2CCCN(c3ncccn3)C2)cs1 (centres undefined)	-24.32
CCN1CC2(CC1=O)CN(C(=O)c1ccoc1)CCN(C(=O)N(C)C)C2 (centres undefined)	-39.9
CN(CCc1ccccn1)Cc1nccn1Cc1ccccc1	56
Cc1ccc(CN(C)C(=O)c2n[nH]c(N)c2-c2ccccc2)o1	-66.55
